We go through 15 molecules from PubChem BioAssay (NCI).

“And” between values parts separate entries of the source, which are not always exact repeats. Equal entries are not always repeated. This is part of a sample that, as a whole, favours compounds with a hit. Of some 83,000 tested, about 20% had one in any assay.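 Negative percent growth values reflect cell death: -40 means 40% of the cells present at the start died, and -100 means all died.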 The source made the active and inactive calls. The calls were made as follows: active = growth percent below 10; inactive = the rest.

The subject of the assay is MDA-MB-468 breast. Briefly: NCI-60 one-dose screen, 48 h (100 = growth as untreated, 0 = no growth, -100 = all killed). Particulars: 10 µM unless noted.
For `COc1ccc2c(c1)OC1=C(C(=O)OC1)C2c1cc(OC)c(OC)c(OC)c1` (stereo not given), the growth was -5.94% (active).
The value for `CC(=O)Nc1ccc(C=Nc2ccc3ccccc3c2)cc1` was 107% (inactive); that for `CCCC[n+]1ccc(SCC(=O)n2ccc3ccccc32)c2ccccc21` was 52.1% (inactive); that for `N#Cc1c(-c2ccc(F)cc2)n2c(nc1=O)SC(=O)C2=O` was 94.5% (inactive).
The result for `Cc1ccc(C(CC(=O)O)c2c(C)[nH][nH]c2=O)cc1` (stereo not given) reads 101% (inactive).
The value for `CCOC(=O)C1=C(N)Oc2c(sc3c(C)cccc23)C1c1ccc(Cl)cc1` (stereo not given) was -2.2% (active).
Regarding `CCCCCCNC(=O)Oc1ccc(/C(=C(\C)c2ccccc2)c2ccc(OCCN(CC)CC)cc2)cc1`, the growth is 74.9% (inactive).
The result for `Cc1ccc(NCN2C(=O)c3ccccc3C2=O)c(C)n1` reads 98.5% (inactive).
For `COc1ccc(NC(=O)CSc2nc(C)c(C(C)=O)n2-c2ccc([N+](=O)[O-])cc2)cc1`, the growth was 91.4% (inactive).
Consider `Cc1ccc2c(n1)C(=O)C(Oc1ccc(Br)cc1)=CC2=O`, for which the growth is 91.3% (inactive).
Turning to `Cc1ccc(NCCN2CCCCC2)c2c(=O)c3ccccc3sc12`, the growth was 11.1% (inactive).
The value for `Clc1ccc(NC(Nc2ccc(Cl)cc2)C(Cl)(Cl)Cl)cc1` was 98.4% (inactive) and 108% (inactive); that for `Cn1cc(-c2nc(-c3c[nH]c4c(Cl)nccc34)cs2)c2ccccc21` was 8.74% (active).
Regarding `COc1cc(C2=NN(C(C)=O)C(c3cc(OC)c(OC)c(OC)c3)C2)ccc1O` (stereo not given), the growth is 15.9% (inactive).
Turning to `CCC(c1ccc(O)cc1)C(CC)c1ccc(O)c(F)c1` (stereo not given), the growth is 69.5% (inactive).
